Over roughly 33,000 sequences, “E-score (-0.5 to 0.5)” has its median near -0.016; the highest 2% begin near 0.31. The full list was thinned out, with the highest values kept by preference.
target: Cst6 (UniProt P40535); assay: PBM E-score (8-mer binding enrichment) (E-score (-0.5 to 0.5)); higher = stronger / more preferred TF binding; details: protein concentration: 200 nM; construct: GST-DNA-binding domain
In short: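 Using PURExpress in vitro transcription/translation, GST-tagged yeast transcription factors were made in full-length or DNA-binding-domain form. These were applied at about 100-200 nM to double-stranded universal all-10-mer Agilent arrays, and bound protein was detected with fluorescent anti-GST. Scans were normalised with masliner before the Universal PBM Analysis Suite assigned E-scores to ungapped eight-base words pooled with their reverse complements.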

Chain of UniProt P40535 (P40535 whole entry, the tested form may be a part): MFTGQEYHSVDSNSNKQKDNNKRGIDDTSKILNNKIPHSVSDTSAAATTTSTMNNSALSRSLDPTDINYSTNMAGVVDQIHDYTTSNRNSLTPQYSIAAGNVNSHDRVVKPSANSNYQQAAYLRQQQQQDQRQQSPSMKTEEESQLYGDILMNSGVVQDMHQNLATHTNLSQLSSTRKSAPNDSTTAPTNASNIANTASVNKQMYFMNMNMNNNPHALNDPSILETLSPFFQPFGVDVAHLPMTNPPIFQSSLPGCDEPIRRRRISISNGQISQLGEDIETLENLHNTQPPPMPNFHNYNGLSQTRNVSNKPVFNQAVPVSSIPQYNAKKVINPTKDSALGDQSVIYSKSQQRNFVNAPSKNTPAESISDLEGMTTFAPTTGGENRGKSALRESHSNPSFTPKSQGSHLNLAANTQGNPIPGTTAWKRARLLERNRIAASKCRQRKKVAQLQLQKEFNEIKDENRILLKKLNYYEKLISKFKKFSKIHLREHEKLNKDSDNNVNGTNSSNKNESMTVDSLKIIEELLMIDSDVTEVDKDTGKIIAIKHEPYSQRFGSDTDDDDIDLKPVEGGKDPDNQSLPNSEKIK

Sequence	PBM E-score
CCTGGGAA	-0.136
ACGTCAGT	0.472
CTGCGTCA	0.428
GCTGATGA	0.278
ACGGCGGG	0.108
ACGCCCGT	-0.0034
ATCGGCAT	0.23
CGTAATTA	0.362
AAGGGACT	-0.229
ATATAAAT	0.321
GCGTCATA	0.463
AGTGATGC	0.317
TGATGAAA	0.289
AATGATAG	0.174
GGGTGCCA	-0.137
GGCGTCTA	0.0648
ACGGCACG	0.348
TAATGCCA	0.197
AACTGTGT	0.0284
AAGACGTA	0.215
CAACTGAC	0.0886
AATACGCC	0.104
AGCCGGCT	-0.193
CGTCATCC	0.473
AACACCCA	-0.246
GCACGCAA	-0.0783

Sequence	PBM E-score
CGTTCTTC	0.151
TATCATAA	0.144
GCCGTGCA	0.279
TAGGCAGA	0.0434
ACGTAAGA	0.448
AGGGCACT	-0.0161
GGTGATGA	0.362
CGTCATGA	0.461
CCATGGAA	-0.0645
TACGTCTA	0.188
GCAGTAAC	-0.065
GGTCATGA	0.239
GTCATTAA	0.394
CATATAAG	0.146
ACAAGTAA	-0.0276
CACTTGGC	-0.08
AGGCTCGA	0.0255
AAATCATC	0.175
GATGATCC	0.00428
CATATTAC	0.261
CATCATAA	0.291
CAACGTAG	0.0788
GTAGTGAA	0.0467
CCGCAACA	0.113
CATACGGA	0.049
CATACGGC	0.321

Sequence	PBM E-score
GGTAGGCA	-0.184
AGTGATAT	0.0988
AGCGGCAC	0.123
AGAACAAG	0.113
CGTAATAG	0.318
CGGCTAGA	-0.038
CTGCCGTA	0.0163
GAGTTTTA	0.122
AGAGTTTA	0.176
ATGTATGG	0.0177
CGAATGAA	0.0688
AACAGAAC	0.032
CCAATGAA	-0.187
AATTTATA	0.263
ACGGCGGC	0.156
GGGTCAGA	-0.219
ACGGGACG	-0.0627
AGACGTAT	0.144
CTCATTGA	-0.0286
GCGATGAA	0.0225
GTACGTAC	0.0996
GGACGACA	0.0793
AATAAACG	0.157
CACTTACA	0.173
GGCTACAC	-0.0907
AATCAGCT	0.186

Sequence	PBM E-score
ATTACGCC	0.254
AGTCATGC	-0.0259
ACGAAACT	0.0946
CTAATTTA	0.321
GCATAACA	0.124
GGGTGACC	-0.0338
AGAGGGTG	-0.204
TCACGCAA	0.375
CATCATCA	0.409
CCTCATAA	0.199
CAAACCAG	-0.0964
CACCGTCG	-0.174
CAAGAGGC	0.0779
ATCATAGA	0.246
CACGTGAC	0.148
CGTGTGGA	-0.153
ATTAAAAA	0.323
TCGACACA	0.108
TCTTAAGA	0.0388
AAGAGTGT	0.0413
GACGTTAA	0.32
ATGTTTCG	0.263
AATGCCGT	0.418
ATATTAAA	0.355
TAAATTTA	0.237
CAACCACC	-0.251

Sequence	PBM E-score
AAGCCCGG	-0.209
AGTAAGGA	-0.0515
CCGGTAGA	-0.132
CTGACCTA	-0.0164
AATGCGGC	0.266
AAGACATA	0.0804
ACCCCCGC	-0.33
AAATATTA	0.286
CATGCGTA	0.15
CCTGGGGA	-0.402
TATCACCA	0.123
GGTTGCGA	-0.0447
CTCTATAC	-0.125
AAAAATAA	0.292
CGATGACA	0.383
CAGTGACC	-0.0895
GGTAATGA	0.213
CCCAGGGC	-0.337
CGGGCGAC	-0.319
CCGCGTCG	0.0654
CCGGCACC	-0.146
AATATGAC	0.35
GCACGTTA	0.0802
ACGGATTC	0.0332
ACCGACGA	-0.0237
TATAAATA	0.294

Sequence	PBM E-score
TCATTAAA	0.352
AGGTCATG	0.221
AATTATTA	0.321
ATATCATG	0.19
CGATGTCA	0.319
ACGTCAAA	0.389
CCTTCTCG	-0.264
ACTCGTCT	-0.018
TCTACAGA	-0.0513
GATGATCA	0.171
TTACGCAA	0.438
GTGGTGAA	-0.0462
ATTATTTA	0.305
CATGACCC	-0.0425
AGGAGCTG	-0.256
GAGAGAGC	-0.197
TACCTACA	0.0531
ATCGTCAT	0.448
CATCACCG	0.305
ATTCGTCG	0.0126
CAATGAAG	0.0658
TTTATAAA	0.359
GACGTCCC	0.016
GATGATAC	0.127
AGGCGCCT	0.207
AATCTGAG	-0.0919

Sequence	PBM E-score
AATATTAG	0.185
TATGACCA	0.202
TAATGAAA	0.261
GACGTAGC	0.166
AGTAATCA	0.116
ATATATTG	0.109
ATCATCAT	0.355
CAGCTGCC	-0.146
AAATGAAA	0.322
ACATCCCC	-0.119
GTGACATA	0.471
CTGAAATC	0.0366
CCGTCAAG	-0.129
AGCGGCGC	0.107
CGCCTTAC	0.163
ATACGTAA	0.463
CAACACCC	-0.142
ACGACGCG	0.127
AGTTACGC	0.0936
AGTAATAA	0.302
ATGACGCC	0.442
AGCACGGC	0.198
CGTCTCGA	0.143
AGCAGAAC	-0.0649
ATTGTTAC	0.348
CACGAAAA	0.247

Sequence	PBM E-score
CTTGATGA	0.24
GGTAATTA	0.215
CATGATCA	0.231
GAATAAAA	0.216
AGAAAAGA	0.112
CGCGCCGC	0.326
CCATTCTA	-0.0992
CATCCTAC	-0.0877
AAGATGTA	0.169
ATACGGCG	0.36
CAACGTCA	0.471
AAATATAA	0.233
AAGACGTC	0.28
CTCGTCAA	0.0507
GAAGTGGA	-0.16
ATTACACA	0.318
CCGTATGC	0.0167
TTCATAAA	0.212
GCACGGCC	0.23
GCGCTGCA	-0.0118
CAGATAAA	0.051
CCGTCACA	0.139
AGAGTACC	-0.135
CATGAGGG	-0.142
CTTACGCA	0.249
TAACCTAA	0.158

Sequence	PBM E-score
CATGACAC	0.328
CGGACGCA	-0.0966
CGATTACC	-0.107
CACCATTC	0.0213
AGCAGTGG	-0.048
AATACGAC	0.0982
AACTGCTC	-0.0302
GAAAAGCA	-0.0869
CGTACGCC	0.111
ACGGCATG	0.126
AACTTGCT	-0.117
TGACCTCA	0.45
CTTTAGGA	-0.0677
ATCATACC	0.259
CAAACTTC	0.177
CAATATAG	0.0707
CTTACATA	0.25
ACATGCAT	0.0333
AAAAAAAG	0.211

From the supplement of paper PMC3334620
